aSyn UTR act: Activators via SNCA 5'UTR binding, MLPCN | alpha-synuclein 5'UTR reporter, activators screen | activity score, % (tested at 7.5 µM), hits read low | 7.1% of 300,000 active | AID 1814; in the data active means activity score below about -60%
Starred values were filed as active, the others as inactive. These entries were drawn from the full list.

SMILES	aSyn UTR act
CCOc1ccc(OCc2ccc(C(=O)N/N=C(\C)c3ccccn3)cc2)cc1	64
CC(=O)c1ccc(S(=O)(=O)N(Cc2cc3cc4c(cc3[nH]c2=O)OCCO4)CC2CCCO2)cc1 (stereo not given)	-180*
C=CCNC(=S)Nc1c(C(=O)OC)[nH]c2cc(OC)ccc12	-91*
Cc1ccc(-c2csc(NC(=O)c3ccc(Br)cc3)c2C(=O)O)cc1	-91*
COc1ccc(CNc2ccc(Br)cc2)cc1	-112*
COc1cccc(COC(=O)Nc2ccccc2F)c1	-146*
C=CCN1N=C(/C=C/c2ccc(C)cc2)CCC1=O	-89*
Cc1nc2oc3ccc(F)cc3c(=O)c2cc1C(=O)O	-75*
CCCSc1ccc2nc(-c3ccccc3)cn2c1	111
COc1ccccc1-n1cnc2cc(NC(=O)c3ccco3)ccc21	-87*
COc1ccc(/C=C/c2cc(-c3ccc(C)cc3)o[n+]2C)cc1	89
c1ccc(CSc2nnc(-c3ccncc3)o2)cc1	-104*
CCOc1ccc2nc(NC(=O)CSc3nc(SC)ns3)sc2c1	-167*
CCOC(=O)CNC(=O)c1ccc(SCC)cc1	-91*
O=C(Nc1nccs1)c1ccc2c(=O)n3c(nc2c1)CCCCC3	-129*
COc1cc(C)ccc1OCc1cc(C(=O)N2CCC(c3ccc(F)cc3)C2)no1 (stereo not given)	-175*
Nc1cc(Cl)nc(N/N=C/c2ccccc2[N+](=O)[O-])n1	-188*
O=C(Nc1nncs1)c1cc2c(s1)CCC2	-132*
O=C(/C=C/c1ccc(-c2ccc(F)cc2)o1)N1CCCC1	-127*
O=C(Nc1nc2ccccc2[nH]1)c1cccc(F)c1	-62*
CC(=O)c1cccc(NC(=O)Nc2nc(C)cc(C)n2)c1	-85*
c1ccc2sc(-c3ccncc3)nc2c1	-111*
Clc1ccc(Nc2nc(-c3ccncc3)cs2)cc1	-85*
O=C(COc1ccccc1C(=O)c1cnn(-c2ccccc2)c1)Nc1ccccc1	-73*
Cc1ccc2cc3cc(C(=O)NC4CCCCC4)oc3nc2c1	-153*
SMILES	aSyn UTR act
O=C(COc1cc(F)ccc1[N+](=O)[O-])Nc1cccc(Br)c1	-71*
O=C(NCc1ccco1)c1cc(-c2ccc(Cl)cc2)on1	-130*
C/C(=N\NC(=O)c1sccc1C)c1ccncc1	-108*
COc1ccc(-c2c/c(=N\c3nc(-c4ccccc4)c(C)s3)c3ccccc3o2)cc1O	75
CCCNC(=O)c1ccc2c(=O)c(O)c(-c3ccc(C)cc3)[nH]c2c1	69
CCOC(=O)c1sc2nc(NC(=O)C3CC3)sc2c1C	-201*
CCOc1ccc(NC(=O)CCc2c(C)nn(-c3ccc(N4CCCCC4)nn3)c2C)cc1	-81*
O=c1[nH]c(-c2ccco2)nc2sc3c(c12)CCCC3	-125*
Cc1cccc(CSC2=NN3CCCC(=O)N=C3S2)c1	-69*
N#C/C(=C\c1ccc(OCc2ccccc2)cc1)C(=O)Nc1ccc(C(=O)O)cc1	-96*
CC(O)CNC(=O)C1CCN(Cc2ccc(OCc3ccccc3)cc2)CC1 (stereo not given)	-126*
O=c1c(-c2ccc(O)cc2)coc2cc(O)ccc12	-93*
O=c1c2cnn(-c3ccccc3)c2ncn1CCc1ccccc1	-114*
Cc1ccc(C(=O)NCC(=O)NC23CC4CC(CC(C4)C2)C3)cc1	-76*
Fc1ccc(Cn2ccc(-c3cnc(-c4ccccc4)s3)n2)cc1	-140*
Cc1ccccc1NC(=S)N=Nc1c(O)n(C)c2ccc(S(=O)(=O)N3CCOCC3)cc12	78
CCOc1ccc2nc(NC(=O)C3CCN(C(=O)c4ccco4)CC3)sc2c1	-99*
O=[N+]([O-])c1ccccc1Nc1nc(-c2cccnc2)cs1	-91*
Cc1ccc2nc(Cl)c(-c3ccccc3)cc2c1	74
CCN(CC)CCOC(=O)c1ccc(NC(=O)CCCN2C(=O)S/C(=C/c3ccc(OC)cc3)C2=S)cc1	97
COc1ccc(NC(=S)NNc2ccc(C(=O)O)cc2)cc1	-107*
O=C(NC(c1cccnc1)C(F)(F)F)c1cc(COc2ccc3c(c2)CCCC3)on1 (stereo not given)	-104*
Cn1c(-c2ccc3ccccc3n2)[n+](C)c2ccccc21	-65*
CCN=C1S/C(=C\c2ccc(Sc3ccc(Cl)cc3)o2)C(=O)N1CC	57
Cc1ccc2oc(-c3ccco3)nc2c1	-137*
SMILES	aSyn UTR act
COC(=O)NCC(C)OC(=O)Nc1ccc(Cl)cc1 (stereo not given)	-95*
CCCCCc1nc2c(C#N)c(-c3ccc(Cl)cc3)ccn2n1	-65*
O=C(Nc1ccccc1)O/N=C/c1ccc(F)cc1	-189*
Cc1ccc(C(=O)CSc2nnc3ccccn23)c(C)c1	-74*
CCOC(=O)c1sc(Nc2nc(C)cc(C)n2)nc1C	84
CC1CC(C)(C)Nc2ccc(OC(=O)c3ccco3)cc21 (stereo not given)	70
COc1ccc2nc(NC(=S)N(C)C)sc2c1	-81*
COc1ccc(-c2cn3c(n2)CCC3)cc1	-91*
S=C(Nc1ccc(Cl)c(Cl)c1)NC1CCCCC1	-75*
COc1cccc(N=c2oc3ccccc3cc2-c2nc3ccccc3[nH]2)c1	-80*
CCCC/C(=N\NC(=O)c1ccc(Br)o1)c1ccccc1	-69*
CC(C)(C)n1cnc2cc(NC(=O)c3ccco3)ccc21	-88*
O=c1oc2ccccc2cc1-c1nc2c(s1)CCc1ccccc1-2	-81*
CC(=O)c1ccc(NC(=O)CN2CCCC2)cc1	-63*
O=C(Nc1ccc(F)cc1)c1ccc(NC(=O)C2CCCO2)cc1 (stereo not given)	-128*
O=c1[nH]c2ccccc2nc1/C=C/c1ccc(Cl)cc1	-227*
NC1=NC2=C(CCCC2)C2(CCCCC2)S1	77
NC(=O)c1sc2nc3c(c(-c4ccc(Cl)cc4)c2c1N)CCCC3	66
Cc1ccc(NC(=O)/C=C/c2ccc([N+](=O)[O-])s2)c(C)c1	-93*
Cc1cc(C(=O)Cn2cnc3ccccc3c2=O)c(C)n1C1CC1	-109*
CCC1S/C(=N/C(=O)NC2CCCCC2)NC1=O (stereo not given)	-86*
Clc1ccc(CSc2snnc2-c2ccccc2)c(Cl)c1	-121*
CC(=O)c1ccc(OCc2cc(C(=O)NC(C)CCn3cccn3)no2)cc1 (stereo not given)	-164*
O=C(N/N=C/c1ccc(C(F)(F)F)cc1)c1ccc(O)cc1	-85*
Cc1ccc(OCC(=O)NC2CCCC2)c(C)c1	-67*
SMILES	aSyn UTR act
O=C(Nc1ccc2c(c1)OCO2)N1CCN(c2ccc(F)cc2)CC1	-122*
CCOC(=O)c1sc(=NC(=O)c2cccs2)n(C)c1C	-122*
Cc1csc(NC(=O)c2ccc(Cl)cc2[N+](=O)[O-])n1	-92*
Cc1ccc2c(COC(=O)c3n[nH]c4ccccc34)cc(=O)oc2c1	-172*
Cc1cc(C(=O)Nc2nnc(C3CCCCC3)s2)no1	-63*
CC(C)c1ccc(N2C(=O)[C@@H]3Cc4ccccc4CN3C2=O)cc1	-118*
NC(N)=Nc1nc(C2COc3ccccc3O2)cs1 (stereo not given)	-64*
Cn1cc(Br)c(C(=O)NNC(=O)c2ccc(Cl)cc2)n1	-94*
CCN(CC)C(=S)SCC(=O)c1ccc(F)cc1	-133*
Cc1ccc2nc(-c3ccc(SCC(=O)Nc4nc(C)cs4)nc3)[nH]c2c1	-247*
O=C(c1ccccc1)c1nc[nH]c1C(=O)Nc1ccccc1	-91*
Cc1ccc(NC(=O)CCc2c(C)nn(-c3ccc(N4CCCCC4)nn3)c2C)cc1F	-85*
COc1cc(C2C3=C(Nc4ncnn42)c2ccccc2CC3)cc(OC)c1OC (stereo not given)	83
Nc1ccc(Nc2nc(-c3cc4ccccc4oc3=O)cs2)cc1	-200*
C=CCS/C(N)=N\N=C\c1c(O)ccc2ccccc12	-195*
O=C(O)c1ccc(N/N=C/c2ccc(-c3cccc(Cl)c3)o2)cc1	-114*
